HT1080 IDH1KD tx: HT-1080 IDH1 knockdown cell toxicity (counter line) | HT-1080 IDH1 knockdown viability, ATP luminescence, 48 h | Potency, µM (top dose mostly 46.1 µM), without a hit: at the highest dose activity, negative = toxicity, actives largely listed as cytotoxic | hit rate 2% among 360,000;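 further: potency means the concentration at half of the fitted maximal effect; 0% = DMSO wells and -100% = cell-free medium wells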
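In this qHTS, HT-1080 cells depleted of IDH1 are exposed for 48 h at 37 °C to compound titrations. Toxicity is scored from CellTiter-Glo luminescence, with DMSO as full viability and medium alone as none.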
TDP1 cell CPT: DT40-hTDP1 cell growth loss with CPT; chicken DT40 Tdp1-/-;hTDP1 cells + 20 nM CPT, ATP luminescence, 48 h; Potency, µM (titrated, usually from 46.2 µM), without a hit: top-dose activity change, negative = growth inhibition, most hits filed as inhibitors; hit rate 12% among 420,000; further: potency means the concentration at half of the fitted maximal effect; nearly all actives have a fitted effect of over 55% in size
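Cell growth measured by CellTiter-Glo luminescence after a minimum 48 h, 37 C compound exposure with 20 nM CPT in Tdp1-knockout DT40 cells stably expressing hTDP1, seeded 400/well; qHTS titration format.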
IL1B secr inh: blocks inflammasome-driven IL-1 beta release. THP-1 LPS/ATP IL-1B secretion, AlphaLISA, 16 h; stronger effect = lower value. hit rate 4.7% among 360,000. activity change, % at 57.5 µM; in the data active means activity change below about -50%; inconclusive means mostly about -30% to -49%
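THP-1 cells pretreated 1 hr with compounds (up to 57.5 uM final), then stimulated with LPS (250 ng/mL final) plus ATP (1.25 mM final); secreted IL-1B measured by AlphaLISA after 16 hr, decreased signal indicating inhibition.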
TDP1 cell noCPT: qHTS for Inhibitors of human tyrosyl-DNA phosphodiesterase 1 (TDP1): qHTS in cells in absence of CPT; DT40 Tdp1-/- hTDP1 cells, no CPT, ATP luminescence, 48 h; Potency, µM (top dose mostly 46.2 µM), for inactives: at the highest dose activity change, negative = growth inhibition, usual class: inhibitors; hit rate 15% among 420,000; AID 686978, 2013; further: potency means the concentration at half of the fitted maximal effect; nearly all actives have a fitted effect of over 55% in size
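Chicken DT40 Tdp1-/- cells stably complemented with human TDP1 were seeded at 400 cells/well with DMSO in place of 20 nM camptothecin. After compound pinning, cells grew at least 48 hr at 37 °C; viability read by CellTiter-Glo luminescence.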
ELG1 repair inh: ELG1-dependent DNA repair inhibition; AID 504467; hit rate 2.3% among 330,000; Potency, µM (doses to about 46.1 µM), for inactives: top-dose activity change, negative = inhibition, most hits filed as inhibitors; HEK293T ELG1-luciferase reporter, luminescence, 16 h; DNA damage induced by 5-fluorouridine; further: potency means the concentration at half of the fitted maximal effect; nearly all actives have a fitted effect of over 55% in size
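HEK293T cells expressing luciferase-tagged ELG1 (2,000/well) received 5-Fluorouridine plus compound or DMSO for 16 hr at 37 °C. Luciferase was read by ONE-Glo luminescence after 30 min at room temperature.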
HT1080-NT tox: kills 2HG-producing HT-1080-NT fibrosarcoma cells. HT-1080-NT fibrosarcoma viability, CellTiter-Glo ATP luminescence, 48 h. hit rate 1.6% among 360,000. AID 686970. Potency, µM (series often up to 46.1 µM), inactives show at the highest dose activity, negative = less viability, usual class: cytotoxic;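 further: NT is the 2HG producing partner of a matched IDH1 knockdown line; potency means the concentration at half of the fitted maximal effect; 0% = DMSO-treated cells and -100% = media-only wells without cells; nearly all actives have a fitted effect of over 55% in size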
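750 cells/well, RPMI + 5% FBS; 2 h settle, compound pin-transfer, 48 h at 37 degrees C. CellTiter-Glo 10 min RT, luminescence. Normalized to DMSO and media-only wells.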
Active calls of the source: *; ? = inconclusive; . = not tested or not shown. Compounds with a hit are over-represented: about 19% of the library has one in this group of screens. Unless noted, the call rests on the fitted dose curve; in most records, active means well fitted curve in the direction sought with a large enough effect; inconclusive means small, poorly fitted or top-dose-only effect, or another doubt; inactive means no such curve, though single readings can be large; an effect the other way counts as inactive or inconclusive. Unless noted, on the % scale 0 is the no-effect control and ±100 the full control effect.

SMILES | HT1080 IDH1KD tx | TDP1 cell CPT | IL1B secr inh | TDP1 cell noCPT | ELG1 repair inh | HT1080-NT tox
COc1ccc(-c2c(C)sc(NC(=O)c3ccnn3C)c2C#N)cc1 | 21µM* | -11% | 10 | ? | -11% | 13µM*
O=C(NCc1ccon1)C1CCC(=O)N(CCc2cccc(F)c2)C1 (centres undefined) | -1% | 1% | 6 | 2% | 0% | 0%
CCOc1ccc(C(=O)Nc2ccc(-c3nc4cc(CC)ccc4o3)cc2)cc1 | . | 3.7µM* | . | ? | . | .
Cc1cccc(Nc2nc(N)c([N+](=O)[O-])c(NCc3ccccc3)n2)c1 | 16µM* | ? | . | ? | ? | ?
COc1cc(OC)c(NC(=O)CC2SC(N)=NC2=O)cc1Cl (centres undefined) | 1% | -16% | -3 | -19% | . | -1%
COc1cc(OC)cc(-c2c(C#Cc3ccsc3)c3cc(-c4ccc(OC)c(F)c4)ccc3n2C)c1 | 11% | -18% | 12 | 0% | 27% | 13%
COc1ccc(CC2CC(=O)N(c3ccc(C)cc3)C2=O)cc1 (centres undefined) | 7% | 31% | -2 | 6% | -1% | 15%
O=C(c1ccccc1)c1ccc(C(=O)N2CCN(c3ccc(F)cc3)CC2)o1 | -24% | ? | -23 | 12µM* | -28% | -21%
COc1ccc(C(CC(=O)c2ccc(O)cc2)S(=O)(=O)c2ccc(C)cc2)cc1 (centres undefined) | ? | -7% | -51* | ? | ? | ?
CC(C)(CNC(=O)c1ccccc1NS(C)(=O)=O)N1CCCCC1 | 2% | 14% | -4 | 8% | -2% | 1%
COc1ccc(C(OCC(O)CNCCc2ccc(S(N)(=O)=O)cc2)c2ccc(OC)cc2)cc1 (centres undefined) | ? | ? | -68* | ? | 4% | -25%
Cc1ccc(-n2c(C)c(C)c3c(NCCO)ncnc32)cc1 | -25% | 27% | -28 | ? | ? | -3%
CN1/C(=C\C(=O)c2cccc(S(=O)(=O)N3CCCCC3)c2)C(C)(C)c2ccccc21 | 1% | ? | 46 | ? | 18µM* | 1%
COc1ccc2nc3n(c(=O)c2c1)-c1cc2ccccc2cc1C(=O)NC3Cc1ccccc1 (centres undefined) | -6% | ? | -4 | 21µM* | . | -15%
O/N=C1\CC/C(=N\O)c2nn(-c3ccccc3Cl)nc21 | -6% | ? | -9 | ? | -6% | 8%
Cc1[nH]c2ccccc2c1C(c1ccncc1)N1CCCCC1 (centres undefined) | -2% | 13µM* | 33 | 16µM* | -3% | 11%
COc1ccc(N2CCN(C(=O)CCCC(=O)c3ccccc3)CC2)cc1 | 7% | 21µM* | 0 | ? | 8% | 3%
O=C(O)CCc1ccc(-c2ccccc2)n1-c1cccc(Br)c1 | . | -8% | . | -11% | . | .
CCc1ccc([C@@H]2C[C@H]3[C@@H](CN2S(=O)(=O)c2ccc(C)cc2)C(=O)C[C@@H](c2ccccc2)N3S(=O)(=O)c2ccc(C)cc2)cc1 | -3% | -3% | 3 | ? | . | -2%
COc1cccc(N2CCN(C(=O)c3cnc4c(-c5ccccc5)c(C)nn4c3C)CC2)c1 | . | 15µM* | . | ? | . | .
CCC(NC(=O)c1cc(COc2ccc(C)nc2)on1)c1ccc(C)cc1 (centres undefined) | -5% | 16µM* | -11 | ? | -30% | ?
COc1ccc(Nc2ccccc2C(=O)O)cc1 | -5% | -2% | 52 | 2% | 13% | 1%
O=C(Nc1ccc(Nc2ccccc2)cc1)c1ccco1 | ? | 21µM* | -100* | 21µM* | ? | -3%
CCCCNC(=O)CCn1c(=O)c2ccccc2n(Cc2ccc(Cl)cc2)c1=O | -1% | ? | 34 | ? | ? | -2%
CN(CC(=O)N1CCCC1)S(=O)(=O)c1ccc2ccccc2c1 | 3% | ? | -24 | 21µM* | 3% | 2%
SMILES | HT1080 IDH1KD tx | TDP1 cell CPT | IL1B secr inh | TDP1 cell noCPT | ELG1 repair inh | HT1080-NT tox
CCC(=O)Nc1nc(-c2ccccc2)ns1 | -6% | -18% | 2 | -17% | ? | -4%
CCOC(=O)c1cccc(NC(=O)CC2Oc3ccccc3NC2=O)c1 (centres undefined) | -17% | ? | 0 | ? | -12% | -1%
CCC(C)NC(=O)CSc1nc2cc3c(cc2c(=O)n1CCCC(=O)NCc1ccc2c(c1)OCO2)OCO3 (centres undefined) | . | -11% | . | 2% | . | .
COc1ccc(-c2[nH]ncc2CN(CCO)Cc2cccs2)c(F)c1 | -17% | -26% | 0 | ? | -3% | -11%
O=C(Nc1cc(Cl)ccc1-n1cncn1)c1cc(F)c(F)c(F)c1F | -1% | 0% | -93* | -29% | -25% | 1%
CN(N=O)c1ccc2c(c1)Cc1ccccc1-2 | . | -28% | . | ? | . | .
Cc1ccc(S(=O)(=O)N2C[C@H]3N(C(=O)OC(C)C)N(C(=O)OC(C)C)C[C@H](OC(=O)NCc4ccccc4F)[C@@]3(O)C2)cc1 | -13% | ? | -25 | 23µM* | . | -18%
O=C(Nc1ccc(Cl)cc1F)C1CC(=O)N(Cc2ccco2)C1 (centres undefined) | 1% | 0% | -8 | -1% | 1% | -1%
COc1ccc(-c2cc(C(F)(F)F)n3nc(C(=O)N(C)Cc4ccccc4)cc3n2)cc1OC | 5% | 16µM* | -21 | ? | 21µM* | -1%
CCC(C(=O)NC1CCCC1)n1c(-c2cc3ccccc3[nH]2)nc2ccccc21 (centres undefined) | -1% | ? | 55 | ? | . | -16%
COc1ccccc1N(CC(=O)Nc1ccc(Cc2ccncc2)cc1)S(=O)(=O)c1ccccc1 | -19% | 23µM* | -24 | ? | 18µM* | -10%
COc1cc(CNn2nnnc2N)cc(Br)c1OCc1c(Cl)cccc1Cl | ? | 18µM* | 19 | 21µM* | ? | -9%
O=C(CCn1c(=O)[nH]c2ccsc2c1=O)N1CCN(c2cccc(Cl)c2)CC1 | ? | -11% | -10 | ? | -4% | -1%
COc1ccccc1CN(Cc1nc2ccccc2c(=O)[nH]1)C(=O)Nc1ccccc1C | 11µM* | 1% | -13 | -6% | ? | ?
COc1ccc(C)cc1NS(=O)(=O)c1ccc(-c2cnc(C3CC3)o2)cc1 | 0.0073µM* | 0.065µM* | 56 | 0.065µM* | -1% | ?
COc1ccc(C(=O)CC(=O)C(=O)Nc2cc(C)ccc2C)cc1 | ? | -103% | 49 | ? | -20% | -24%
CC(C)(C)c1ccc(C(O)c2ncc(-c3ccccc3)[nH]2)cc1 (centres undefined) | ? | ? | -24 | -18% | . | -28%
Cc1ccc(N2C(=O)CC(Sc3cccs3)C2=O)cc1 (centres undefined) | -1% | 16µM* | -14 | 5.8µM* | 9% | 4%

Screens (PubChem BioAssay)
